Here are results for 22 sequences from the supplement of paper PMC6555819.

This assay has as its system PPARg:RXRa 270nM:90nM, anti-RXR (NR concentration 270 nM, RXRa partner concentration 90 nM). In words: PBM binding z-score (relative to random genomic background probes); higher = stronger binding; sequences stand for … in GC…GCGATTGACAGCGTAGAATGAAGG
The gist of the method:
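The probes on custom Agilent 4×180K protein-binding microarrays were double-stranded, with 34-nt variable regions bearing direct-repeat seeds, single-nucleotide variants, half-site ablations and random human genomic background sequences. Incubation lasted 1 h with ligand-free nuclear receptor dimers in PBS pH 7.4, 2% milk, 0.02% Triton X-100, 1 mM DTT, 0.2 mg/mL BSA and 0.4 mg/ml salmon testes DNA. Antibodies against each partner (one per run) detected bound dimers, and fluorescence scans were regression-normalized. Binding z-scores take the random background probes as reference.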
The sequence AGAACGAGGGCAATGAGTTGATAACACGGGTGGC showed a PBM binding z-score of 0.983.

For ACTAGCAGGCCAAGGGTCAATCAAGATTAGTCCG, the PBM binding z-score is 7.68.

Sequence AATACAGGGTCATCGTAGGCCAGTGTACGCACAG registered a PBM binding z-score of 5.88.

For the sequence TGTCAAAGTTCAAAGGCAACGTAAGTATCCACAC, the PBM binding z-score stood at 7.39.

In turn, TGGCCTAGGTCATTGGGCCAGTATAGTACGCATC displayed a PBM binding z-score of 3.34.

Consider ATCGAAAGGTCGGCGAGGTGAGTATACACCGTTT, for which the PBM binding z-score was 2.25.

The sequence CCTAGTTGGTCAAGAGGTCACACACCGGATATGA registered a PBM binding z-score of 5.36.

Sequence TCTGCTAGGTCAGCTGGTCAGCTAACGAGCTGCC came in with a PBM binding z-score of 1.78.

As for CCGACTGGAGCAGAAAGGTTACCATACCATCCGG, the PBM binding z-score turned out to be 2.5.

As for CAAACTAGGTCACCTGAAGGTCAAAGTCCGCATG, the PBM binding z-score was 7.17.

Regarding GCCACTGGGGCATCAGCAGGTTACCATAACTTAA, the PBM binding z-score came out at 1.82.

In turn, CAGCCTAGGTCAGGGCCAATATAGGAGGAACGTT came in with a PBM binding z-score of 1.22.

Regarding CTGAGTAGGTTATGGGGCATTCAGGCAACGGTGA, the PBM binding z-score was found to be 5.02.

In the case of CGACCAAGGTCAAAGGTCAGTGAAGAGATGACGG, the PBM binding z-score amounted to 9.46.

As to ACTCGTAGGACAAAGGTCAGAGCTACGCCAGTGA, the PBM binding z-score was found to be 7.75.

GGTACGAGGGCAAGTTGATAGCAGAGTTTGATGG showed a PBM binding z-score of 0.456.

In turn, CTCGAAAGGTCGTTCTCAGGTGAGTATACCAAAC displayed a PBM binding z-score of 3.08.

The sequence AGTACAGGGTCATCGTAGGCCAGAGTACGCACAG returned a PBM binding z-score of 5.7.

Regarding TCTTGTGGATCAGCAGGTTAAGAAAGCTGGCCAA, the PBM binding z-score was determined as 1.27.

In turn, TTACCAAGGTGAGCAGAGGTCGTTGATCCAACTC gave a PBM binding z-score of 2.89.

In turn, GCGACAGGGGCATCAGCAGGTTACCATAACTTAA gave a PBM binding z-score of 0.0152.

TCATATAGTTAAAAGGTGAAAGTCGGTGTGGTAA showed a PBM binding z-score of 5.23.
